# sPLA2-III inh: human group III sPLA2 inhibitors, primary screen, biochemical, QFRET, BODIPY PC-A2 liposome substrate; Group 3 secretory phospholipase A2 (Homo sapiens), Q9NZ20; QFRET BODIPY PC-A2 liposome hydrolysis, fluorescence; inhibition, % at 12.2 µM; 0.56% of 370,000 active;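 active = inhibition above mean plus 3 SD of compounds lying within the high and low control bounds, cut at about 19% in these data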;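 note: 0% = median of test compound wells and 100% = no enzyme DMSO wells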
# Yeast superoxide: reduction of superoxide in aged yeast, primary screen, HTS | 0.18% of 330,000 active | superoxide response (% of plate mean), % at 10 µM | S. cerevisiae aged cells, superoxide DHE fluorescence; hits give low values;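 active = superoxide response under a set limit, about three screen SD below normal, cut at about 65% in these data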;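 note: yeast aged for seven days with compound at 30 °C before DHE staining; 100% = average MFI of all compound-treated wells on the plate with controls excluded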
# PLCg1 inh: PLC-gamma1 enzyme inhibitors, primary screen, biochemical, fluorescence, purified enzyme; 1-phosphatidylinositol 4,5-bisphosphate phosphodiesterase gamma-1 (Homo sapiens), P19174; fluorogenic substrate; inhibition, % at 12.2 µM; 0.84% of 370,000 active; in the data active = inhibition above about 9.5%
# HIF act: HIF pathway transcriptional activators, primary screen, cell-based, U2OS HRE-luciferase, luminescence; AID 1910, 2009; U2OS HRE-luciferase reporter; normalized: DMSO 0%, desferrioxamine 100%; 0.32% of 300,000 active; activation, % at 7.5 µM (by protocol);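 active = mean activation of at least 10% of the iron chelator positive control signal, with at least half of replicates also reaching 10%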
# AHR activator: AHR activators, primary screen, cell-based, luminescence, luciferase reporter, human. Aryl hydrocarbon receptor (Homo sapiens), P35869. AHR-responsive luciferase reporter cells. activation, % at 5 µM. 2.5% of 320,000 active; in the data active = activation above about 47%;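 note: 0% = vehicle wells and 100% = reference agonist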
# PLCb3 inh: human PLC-beta3 inhibitors, primary screen, biochemical, fluorescence. 0.18% of 370,000 active. 1-phosphatidylinositol 4,5-bisphosphate phosphodiesterase beta-3 (Homo sapiens), Q01970. inhibition, % at 12.2 µM. Purified PLC-beta3, fluorogenic substrate; in the data active = inhibition above about 11%;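 note: 0% = median of compound wells on plate and 100% = full blocker control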
# AHR act cf: AHR activators, confirmation, cell-based, luminescence, luciferase reporter, human; 87% of 2,300 active; shares compounds with AHR activator; activation, % at 9 µM; AID 2845, 2010; human cells, AHR-responsive luciferase reporter; in the data active = activation above about 49%;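 note: HepG2 hepatoma cells carrying a DRE-driven firefly luciferase reporter; 0% = vehicle wells and 100% = reference agonist wells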
# PXR act counter: human PXR activators, counter-screen for AHR activator project, cell-based, luciferase luminescence | shares compounds with AHR activator | cell-based PXR reporter | activation, % at 11.6 µM | 88% of 2,300 active; in the data active = activation above about 11%;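 note: human hepatoma DPX-2 cells expressing full-length human PXR; 0% = DMSO and 100% = reference agonist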
# Target sequence (O75469 whole entry, looked up): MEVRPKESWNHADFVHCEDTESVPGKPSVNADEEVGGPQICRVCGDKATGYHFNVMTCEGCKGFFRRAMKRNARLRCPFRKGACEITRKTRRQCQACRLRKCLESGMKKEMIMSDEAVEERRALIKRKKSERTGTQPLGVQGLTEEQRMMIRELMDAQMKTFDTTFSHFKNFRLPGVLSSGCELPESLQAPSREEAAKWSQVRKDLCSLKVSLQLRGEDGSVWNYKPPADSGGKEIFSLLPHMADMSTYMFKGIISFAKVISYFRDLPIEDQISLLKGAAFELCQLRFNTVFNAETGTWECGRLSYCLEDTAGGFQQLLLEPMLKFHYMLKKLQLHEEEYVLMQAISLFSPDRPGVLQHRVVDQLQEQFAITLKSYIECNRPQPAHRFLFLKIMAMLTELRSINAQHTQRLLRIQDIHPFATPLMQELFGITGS
# An asterisk follows results filed as active; x = no result shown. Shown are actives, neighbours in structure and some others; about 3.9% of the full set was active somewhere.
SMILES,sPLA2-III inh,Yeast superoxide,PLCg1 inh,HIF act,AHR activator,PLCb3 inh,AHR act cf,PXR act counter
O=C1N=C(N2CCOCC2)SC1=Cc1ccco1,-10,x,-35,x,x,-47,x,x
O=C(Nc1ncc2c(n1)-c1ccccc1CC2)c1ccccc1,-1,92,6,1,20,-1,x,x
COc1ccc(S[C@]2(C(=O)N3CCCC3)CC(=O)N(c3ccsc3)[C@@H]2c2ccc(OC)cc2)cc1,1,x,3,x,x,4,x,x
COC(=O)C1CN(Cc2cn(Cc3ccc(C)cc3)nn2)CCS(=O)(=O)N1Cc1ccc(C)cc1 (stereo not given),4,x,8,x,x,3,x,x
O=C1Cc2ccccc2C(=O)N1Cc1cccc(Cl)c1,-5,101,-6,1,x,-13,x,x
O=[N+]([O-])c1cnc(Nc2ccc(Cl)cn2)c([N+](=O)[O-])c1,2,93,1,2,139*,-1,80*,x
COC(=O)[C@]12C[C@H](CC(=O)N3CCN(C(=O)C4CC4)CC3)C(=O)N(Cc3ccc(Cl)cc3Cl)C1=C[C@H](C1CCCC1)O[C@@H]2C,-5,x,0,x,x,3,x,x
CC(C)OC(=O)c1nnc(Cc2ccc(F)cc2)o1,12,104,0,0,91*,-1,30,9
O=C(Nc1ccc(Br)cc1)c1cc(-c2ccncc2)nc2ccccc12,0,103,-4,x,109*,-13,97*,12*
COc1cccc(CNC(=O)C2CCN(S(=O)(=O)N3CCC4(CC3)OCCO4)CC2)c1,2,101,4,0,1,3,x,x
C/C(N)=C(/C#N)C(=O)CSc1nc2scc(-c3ccccc3)c2c(=O)n1C,-5,111,3,0,5,-6,x,x
C(=NN=Cc1c[nH]c2ccccc12)c1c[nH]c2ccccc12,-2,x,-1,x,x,0,x,x
O=C(Nc1ccccc1C(=O)N/N=C/c1ccncc1)c1ccccc1,-3,113,-5,2,101*,-9,41,37*
OC[C@@H]1CC[C@@H]2O[C@H](CCc3ccc(-c4ccc(F)cc4)cc3)[C@@H](n3cc(C4CC4)nn3)C[C@@H]2O1,-3,x,1,x,x,2,x,x
OCCNCc1cc(Br)ccc1OCc1ccccc1Cl,-5,99,-1,0,119*,3,85*,40*
COc1ccccc1Nc1nc(N)nc(-c2cc3ccccc3o2)n1,-41,100,-10,3,85*,-24,21,46*
Cc1cc(C)nc(N/N=C/C2=C(N3CCOCC3)C(=C\c3ccc(Cl)cc3)/CC2)n1,-14,94,-31,0,90*,-37,126*,12*
COc1ccc(C(=O)c2oc3ccccc3c2NC(C)=O)cc1,-6,100,-103,1,173*,-120,148*,14*
COc1ccc(-c2nc(N)nc(C)c2-c2ccc(Cl)cc2)c(O)c1,-10,100,-12,-1,23,-21,x,x
Cn1c(=O)c2c(nc(/C=C/c3cccc(Cl)c3)n2C)n(C)c1=O,-4,105,-44,1,86*,-65,55*,x
OC(CSc1ccccc1Cl)CN1CCN(c2ccc(F)cc2)CC1 (stereo not given),-11,84,4,0,-5,6,x,x
O=C(CNC(=O)c1ccc(S(=O)(=O)N2CCCC2)cc1)N/N=C/c1ccccc1Cl,-17,114,0,-2,0,3,x,x
